The source of these data is ChEMBL document CHEMBL3988442, “University of Dundee, Small-Polar-MMV Screening Library” (2021).

For part of these data: Entries with a potency or affinity are not part of this list.

Common to all, as to set-up: scale not given: direction of the effect not stated beside the values
The target of assay [1] is Protein translocase subunit SecA (Escherichia coli (strain K12)) (UniProt P10408). The assay is described as follows: Assay to Identify E. coli SecA ATPase Inhibitors. As to conditions: 30 µM. The format is functional.
Sequence of Protein translocase subunit SecA (Escherichia coli (strain K12)) (P10408 whole entry): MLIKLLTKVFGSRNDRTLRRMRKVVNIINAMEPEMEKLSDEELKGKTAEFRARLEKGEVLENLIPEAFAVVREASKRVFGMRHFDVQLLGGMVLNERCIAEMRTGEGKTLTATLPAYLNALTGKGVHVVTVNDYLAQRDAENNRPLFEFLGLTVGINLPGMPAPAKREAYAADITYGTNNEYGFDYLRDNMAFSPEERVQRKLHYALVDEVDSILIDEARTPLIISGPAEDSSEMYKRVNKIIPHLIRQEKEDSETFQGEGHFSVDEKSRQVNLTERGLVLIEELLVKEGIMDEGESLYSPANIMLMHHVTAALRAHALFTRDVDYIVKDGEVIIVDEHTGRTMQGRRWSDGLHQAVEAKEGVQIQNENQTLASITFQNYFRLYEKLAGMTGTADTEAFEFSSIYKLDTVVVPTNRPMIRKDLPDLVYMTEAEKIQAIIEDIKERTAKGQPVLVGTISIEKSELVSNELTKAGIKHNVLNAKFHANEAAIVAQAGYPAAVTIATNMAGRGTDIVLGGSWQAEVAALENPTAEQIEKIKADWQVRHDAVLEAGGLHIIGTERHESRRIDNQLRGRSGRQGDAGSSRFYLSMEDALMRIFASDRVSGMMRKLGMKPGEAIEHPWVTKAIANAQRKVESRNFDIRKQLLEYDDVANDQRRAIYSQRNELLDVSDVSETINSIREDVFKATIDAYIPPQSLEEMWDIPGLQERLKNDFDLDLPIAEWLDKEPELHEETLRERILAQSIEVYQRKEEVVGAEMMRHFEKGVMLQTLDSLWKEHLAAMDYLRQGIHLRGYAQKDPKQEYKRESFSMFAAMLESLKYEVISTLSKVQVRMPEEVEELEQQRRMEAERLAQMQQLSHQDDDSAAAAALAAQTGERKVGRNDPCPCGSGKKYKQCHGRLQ
The target in assay [2] is T1, Ubiquitin-activating enzyme e1, putative (Leishmania donovani (strain BPK282A1)) (UniProt E9BSI1).
T1 sequence (whole entry): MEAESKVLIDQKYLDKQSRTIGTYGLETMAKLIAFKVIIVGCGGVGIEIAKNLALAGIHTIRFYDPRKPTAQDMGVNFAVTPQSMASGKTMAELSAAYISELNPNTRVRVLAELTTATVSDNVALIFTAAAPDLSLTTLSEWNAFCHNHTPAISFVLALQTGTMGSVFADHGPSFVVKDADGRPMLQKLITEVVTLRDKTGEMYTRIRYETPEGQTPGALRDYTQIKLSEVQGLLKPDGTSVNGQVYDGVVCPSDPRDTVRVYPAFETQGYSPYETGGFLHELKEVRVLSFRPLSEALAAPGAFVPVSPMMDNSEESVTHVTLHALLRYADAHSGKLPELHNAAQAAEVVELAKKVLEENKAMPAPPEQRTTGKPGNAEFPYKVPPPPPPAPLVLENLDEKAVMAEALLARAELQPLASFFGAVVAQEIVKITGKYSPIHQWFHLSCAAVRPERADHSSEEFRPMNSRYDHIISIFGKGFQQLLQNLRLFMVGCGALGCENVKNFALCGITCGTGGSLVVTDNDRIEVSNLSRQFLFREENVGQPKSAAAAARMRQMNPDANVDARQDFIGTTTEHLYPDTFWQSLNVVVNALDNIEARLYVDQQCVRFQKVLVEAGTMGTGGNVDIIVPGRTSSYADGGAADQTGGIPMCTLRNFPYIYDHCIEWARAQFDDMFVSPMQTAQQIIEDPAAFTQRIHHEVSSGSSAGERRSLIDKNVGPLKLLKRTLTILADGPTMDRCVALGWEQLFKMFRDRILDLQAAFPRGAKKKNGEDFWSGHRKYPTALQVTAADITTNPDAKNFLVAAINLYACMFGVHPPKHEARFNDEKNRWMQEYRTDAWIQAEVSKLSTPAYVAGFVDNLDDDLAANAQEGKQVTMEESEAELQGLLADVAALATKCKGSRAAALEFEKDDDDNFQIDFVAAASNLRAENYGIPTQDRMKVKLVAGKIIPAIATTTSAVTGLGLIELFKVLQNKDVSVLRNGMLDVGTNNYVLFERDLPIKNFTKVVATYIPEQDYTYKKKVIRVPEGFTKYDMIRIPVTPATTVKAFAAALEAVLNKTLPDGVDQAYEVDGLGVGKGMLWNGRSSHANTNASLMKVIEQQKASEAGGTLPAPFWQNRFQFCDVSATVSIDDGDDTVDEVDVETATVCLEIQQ
Description: Leishmania donovani Ubiquitin Activating Enzyme (LdE1). Format: functional. As to conditions: 30 µM.

Assay [3] deals with AMP-activated protein kinase, AMPK (Homo sapiens) (UniProt P54646+O43741+P54619+Q9UGJ0+Q9Y478+Q13131+Q9UGI9). The assay is described as follows: AMP-dependent Kinase enzyme assay. An in vitro enzyme assay that detects ADP turnover that is directly proportional to AMPK activity. This uses naive AMPK that is activated during the assay with MK-8722. Format: functional. As to conditions: 30 µM.

The target of assay [4] is Sialic acid-binding Ig-like lectin 9 (Homo sapiens) (UniProt Q9Y336). The assay is described as follows: Hs-Siglec9 ALPHAscreen SOP 20170721. As to conditions: 10 µM.
Sequence of Sialic acid-binding Ig-like lectin 9 (Homo sapiens) (Q9Y336 whole entry): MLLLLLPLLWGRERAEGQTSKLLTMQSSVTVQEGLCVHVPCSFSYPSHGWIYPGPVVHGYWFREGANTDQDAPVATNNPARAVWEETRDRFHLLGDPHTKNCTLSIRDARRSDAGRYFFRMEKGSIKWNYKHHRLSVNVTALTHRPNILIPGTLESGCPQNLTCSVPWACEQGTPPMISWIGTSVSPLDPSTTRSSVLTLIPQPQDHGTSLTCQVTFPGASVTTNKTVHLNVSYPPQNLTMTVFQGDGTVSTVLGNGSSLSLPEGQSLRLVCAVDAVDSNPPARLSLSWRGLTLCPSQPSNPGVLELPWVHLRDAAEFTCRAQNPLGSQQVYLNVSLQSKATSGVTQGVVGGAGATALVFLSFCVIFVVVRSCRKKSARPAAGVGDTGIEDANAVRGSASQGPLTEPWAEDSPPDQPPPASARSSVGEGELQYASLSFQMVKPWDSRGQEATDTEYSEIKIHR
In the next assay the test system is Trypanosoma cruzi. Description: Trypanosoma cruzi phosphomannomutase and mannose-1-phosphate guanylyltransferase assay. As to conditions: 10 µM. Format: functional.
Assay [5] concerns the target T2, Arginase-2, mitochondrial (Homo sapiens) (UniProt P78540).
T2 sequence (whole entry): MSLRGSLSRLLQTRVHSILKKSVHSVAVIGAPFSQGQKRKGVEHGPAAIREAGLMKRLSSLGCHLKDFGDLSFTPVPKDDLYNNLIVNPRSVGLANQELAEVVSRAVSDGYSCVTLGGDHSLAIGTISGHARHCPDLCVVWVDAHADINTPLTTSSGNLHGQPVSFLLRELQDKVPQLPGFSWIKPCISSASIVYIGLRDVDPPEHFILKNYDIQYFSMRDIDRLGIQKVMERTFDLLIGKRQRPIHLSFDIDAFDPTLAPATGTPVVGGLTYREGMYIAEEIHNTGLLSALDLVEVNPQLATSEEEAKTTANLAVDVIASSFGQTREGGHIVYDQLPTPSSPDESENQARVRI
The assay is described as follows: in vitro enzyme assay to detect the production of urea directly proportional to the activity of Arginase II. Also: in the data most compounds retested in dose-response had high values. Format: functional.

Assay [6] has as its target T3, Proteasome subunit beta (Trypanosoma cruzi) (UniProt O96673).
T3 sequence (whole entry): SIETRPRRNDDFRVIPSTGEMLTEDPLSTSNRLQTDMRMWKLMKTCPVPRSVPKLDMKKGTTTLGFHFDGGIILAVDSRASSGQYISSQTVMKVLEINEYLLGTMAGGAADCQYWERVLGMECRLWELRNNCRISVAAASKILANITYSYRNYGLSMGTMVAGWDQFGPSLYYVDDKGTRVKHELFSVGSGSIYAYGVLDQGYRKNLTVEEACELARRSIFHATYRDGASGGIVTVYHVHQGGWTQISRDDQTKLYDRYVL
The assay is described as follows: Trypanosoma cruzi proteasome chymotrypsin-like activity (TcProtChymo) assay. Also: in the data most compounds retested in dose-response had high values. As to conditions: 9.37 µM. Format: functional.

A further assay is filed under the species Homo sapiens. Description: To identify inhibition of the IFN signalling (Jak-Stat) pathway via expression of an eGFP reporter gene under the control of an IFN-stimulated response element (ISRE) containing MxA promoter. The format is functional. As to conditions: 30 µM. A general note: Reporter assays use an easily measured gene product as a stand-in for the process of interest.

The target in assay [7] is T4, Tyrosyl-tRNA synthetase, putative (Trypanosoma cruzi (strain CL Brener)) (UniProt Q4DSP6).
T4 sequence (whole entry): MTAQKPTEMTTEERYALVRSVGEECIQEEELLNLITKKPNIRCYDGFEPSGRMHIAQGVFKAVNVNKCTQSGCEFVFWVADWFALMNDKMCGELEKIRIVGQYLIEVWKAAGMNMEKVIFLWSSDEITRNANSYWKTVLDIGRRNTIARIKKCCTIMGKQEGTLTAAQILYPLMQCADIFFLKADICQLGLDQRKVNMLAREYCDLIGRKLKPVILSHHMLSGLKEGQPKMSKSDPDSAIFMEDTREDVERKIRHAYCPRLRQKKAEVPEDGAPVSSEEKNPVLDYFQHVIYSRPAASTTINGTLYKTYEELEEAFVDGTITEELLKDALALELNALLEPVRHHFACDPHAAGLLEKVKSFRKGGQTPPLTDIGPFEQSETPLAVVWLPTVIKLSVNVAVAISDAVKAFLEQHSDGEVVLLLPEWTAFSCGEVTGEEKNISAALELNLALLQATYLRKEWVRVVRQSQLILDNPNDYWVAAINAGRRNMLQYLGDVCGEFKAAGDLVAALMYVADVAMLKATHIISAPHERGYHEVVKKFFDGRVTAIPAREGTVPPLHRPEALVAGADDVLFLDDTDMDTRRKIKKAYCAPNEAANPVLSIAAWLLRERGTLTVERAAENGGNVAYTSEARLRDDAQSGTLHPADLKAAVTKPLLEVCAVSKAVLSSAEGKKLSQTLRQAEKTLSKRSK
Description: Trypanosoma cruzi tyrosyl tRNA synthetase (TcYRS) _High Tyrosine SOP. Also: in the data most compounds retested in dose-response had high values. Format: functional. As to conditions: 30 µM.

For assay [8], the target named is T4, Tyrosyl-tRNA synthetase, putative (Trypanosoma cruzi (strain CL Brener)). The assay is described as follows: Trypanosoma cruzi tyrosyl tRNA synthetase (TcYRS) SOP. The format is functional. As to conditions: 30 µM.
For assay [9], the target named is Chromo domain-containing protein 1 (Saccharomyces cerevisiae (strain ATCC 204508 / S288c) (Baker's yeast)) (UniProt P32657). The assay is described as follows: ScCHD-1 Enzyme Inhibition Assay. Also: in the data most compounds retested in dose-response had high values. The format is functional. As to conditions: 30 µM.
Sequence of Chromo domain-containing protein 1 (Saccharomyces cerevisiae (strain ATCC 204508 / S288c) (Baker's yeast)) (P32657 whole entry, the tested form may be a part): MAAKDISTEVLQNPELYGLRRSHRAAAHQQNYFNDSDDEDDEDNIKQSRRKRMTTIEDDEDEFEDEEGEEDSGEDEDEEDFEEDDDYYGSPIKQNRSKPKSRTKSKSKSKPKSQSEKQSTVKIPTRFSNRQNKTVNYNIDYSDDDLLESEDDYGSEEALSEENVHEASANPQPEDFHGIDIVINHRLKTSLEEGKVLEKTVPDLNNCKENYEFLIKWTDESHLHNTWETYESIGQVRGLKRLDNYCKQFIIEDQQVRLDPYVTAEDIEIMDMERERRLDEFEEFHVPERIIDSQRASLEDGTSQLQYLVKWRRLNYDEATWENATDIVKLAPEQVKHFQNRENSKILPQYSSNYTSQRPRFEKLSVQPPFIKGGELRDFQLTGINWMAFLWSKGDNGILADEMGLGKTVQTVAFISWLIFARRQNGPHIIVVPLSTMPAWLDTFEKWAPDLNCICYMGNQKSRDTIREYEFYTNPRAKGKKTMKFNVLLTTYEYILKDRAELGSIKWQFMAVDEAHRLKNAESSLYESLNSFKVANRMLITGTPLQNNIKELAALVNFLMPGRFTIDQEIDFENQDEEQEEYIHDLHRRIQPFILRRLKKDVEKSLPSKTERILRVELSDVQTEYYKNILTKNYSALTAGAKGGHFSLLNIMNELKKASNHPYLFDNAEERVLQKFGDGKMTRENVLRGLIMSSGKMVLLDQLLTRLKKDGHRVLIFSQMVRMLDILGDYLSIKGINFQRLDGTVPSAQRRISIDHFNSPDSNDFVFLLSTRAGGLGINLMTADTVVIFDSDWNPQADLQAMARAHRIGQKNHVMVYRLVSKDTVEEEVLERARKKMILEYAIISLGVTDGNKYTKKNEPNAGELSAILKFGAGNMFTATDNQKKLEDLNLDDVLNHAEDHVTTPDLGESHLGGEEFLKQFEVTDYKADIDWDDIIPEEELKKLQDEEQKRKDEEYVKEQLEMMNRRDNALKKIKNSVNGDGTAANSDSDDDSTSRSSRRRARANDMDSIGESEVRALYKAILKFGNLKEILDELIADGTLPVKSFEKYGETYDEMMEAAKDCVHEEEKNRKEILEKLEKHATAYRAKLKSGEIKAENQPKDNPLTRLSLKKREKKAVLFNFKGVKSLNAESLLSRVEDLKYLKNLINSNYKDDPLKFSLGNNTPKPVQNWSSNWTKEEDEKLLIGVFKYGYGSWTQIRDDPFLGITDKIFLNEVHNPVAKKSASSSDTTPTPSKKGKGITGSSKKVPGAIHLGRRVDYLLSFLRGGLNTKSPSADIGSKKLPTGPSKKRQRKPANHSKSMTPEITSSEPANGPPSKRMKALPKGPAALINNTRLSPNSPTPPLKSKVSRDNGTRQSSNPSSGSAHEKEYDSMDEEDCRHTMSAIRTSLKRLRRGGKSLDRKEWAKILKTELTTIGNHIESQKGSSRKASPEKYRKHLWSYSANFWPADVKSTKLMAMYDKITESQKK

With `O=C(Cn1nc2c(cc1=O)CCCC2)N[C@@H](C(=O)O)c1ccccc1`, the Percent Effect is -1.59% in assay [1]; 9.33% in assay [2]; 0.931% in assay [3]; 7.75% in assay [4]; 3.34% in the assay with Trypanosoma cruzi; 8.11% in [5] (30 µM). The Percent Effect in assay [5] (33.3 µM) is 0.176%; in assay [6], 12.2%; in the assay listed under Homo sapiens, 14.1%; in assay [7], 10.6%; in assay [8] it was 20.5%; in [9], -5.57%.
`CN(Cc1ccccn1)C(=O)[C@]12COC[C@H]1CN(Cc1cnn(C)c1)C2`: the Percent Effect is -1.75% in assay [1]; 2.67% in assay [2]; 0.223% in [3]; 6.55% in assay [4]; 1.16% with Trypanosoma cruzi; 5.95% in assay [5] (30 µM). For the same compound, the Percent Effect in assay [5] (33.3 µM) is -52.5%; in [6] it was 3.93%; in the assay filed under Homo sapiens, -7.69%; in [7], 2.08%; in [8] it was 7.5%; in assay [9], -8.12%.
Take `O=C(Cn1nc2c(cc1=O)CCCC2)N[C@@H](Cc1ccccc1)C(=O)O`: the Percent Effect is 0.621% in assay [1]; 9.33% in assay [2]; 0.52% in [3]; -1.3% in [4]; 0.197% in the assay with Trypanosoma cruzi; 0.54% in [5] (30 µM). Moreover, the Percent Effect in [5] (33.3 µM) was 0.88%; in [6] it was 16.1%; in the assay listed under Homo sapiens it was 24.4%; in assay [7], 5.29%; in assay [8], 12.8%; in assay [9] it was -9.91%.
On to `Cn1cc(CC2CCN(C(=O)NCc3cn4ccsc4n3)C2)cn1` (stereo not given), for which the Percent Effect is -6.21% in assay [1]; 13.2% in [2]; -5.79% in assay [3]; -0.407% in assay [4]; 5.36% with Trypanosoma cruzi; 2.7% in assay [5] (30 µM). The Percent Effect in [5] (33.3 µM) was -18.9%; in [6] it was 12.2%; in the assay listed under Homo sapiens, 4.6%; in assay [7], 6.38%; in assay [8], 18.2%; in assay [9], -14.5%.
As to `CNC(=O)[C@H]1C[C@@H]2CN(C(=O)c3cscn3)C[C@@H]2N1S(C)(=O)=O`, the Percent Effect in [1] is -2.22%; in assay [2], 5.33%; in assay [3], 0.103%; in [4], 9.01%; with Trypanosoma cruzi, -4.05%; in assay [5] (30 µM), 4.87%. Besides, the Percent Effect in assay [5] (33.3 µM) is -27.1%; in assay [6], 5.64%; in the assay filed under Homo sapiens it was -13%; in assay [7], 4.17%; in assay [8], -52.5%; in assay [9] it was -3.61%.
Turning to `O=C(Cc1ccccn1)N1CCC2(CC1)CC(Oc1ccccn1)CO2` (stereo not given), the Percent Effect is -3.31% in [1]; 10.7% in [2]; 4.11% in assay [3]; 0.184% in assay [4]; -1.18% with Trypanosoma cruzi; 2.7% in assay [5] (30 µM). Also, the Percent Effect in assay [5] (33.3 µM) is -5.36%; in [6], 12.2%; in the assay filed under Homo sapiens it was 12.5%; in assay [7], 7.45%; in assay [8], 16.7%; in [9], -7.71%.
Consider `OC(CN(Cc1ccccc1)Cc1ccncc1)c1cccs1` (stereo not given), for which the Percent Effect is 3.55% in assay [1]; 2.7% in [2]; -2.19% in assay [3]; 5.24% in assay [4]; 4.79% in the assay with Trypanosoma cruzi; 5.95% in [5] (30 µM). For the same compound, the Percent Effect is 25.1% in assay [5] (33.3 µM); 10.2% in [6]; 5.3% in the assay filed under Homo sapiens; 1.07% in assay [7]; 6.17% in [8]; -8.61% in assay [9].
In the case of `Cc1ccc(CNCc2nnc3n2CC(C(F)(F)F)CC3)cc1` (stereo not given), the Percent Effect in assay [1] was -0.646%; in [2], 18.9%; in assay [3], -2.64%; in [4], 4.4%; with Trypanosoma cruzi it was 3.23%; in [5] (30 µM), -11.3%. Besides, the Percent Effect in assay [5] (33.3 µM) was -3.23%; in [6], 8.5%; in the assay filed under Homo sapiens it was 11.6%; in assay [7], 5.38%; in assay [8], 13.6%; in assay [9], -11.9%.
With `O=c1[nH]c2c(c(=O)n1C1CCCCC1)CCC2NCCc1ccccc1` (stereo not given), the Percent Effect in [1] is -2.86%; in assay [2], 1.33%; in [3], -8.89%; in assay [4], 6.39%; in the assay on Trypanosoma cruzi, 2.75%; in assay [5] (30 µM) it was 1.62%. The Percent Effect in [5] (33.3 µM) was -3.35%; in assay [6], 2.22%; in the assay filed under Homo sapiens, -14.6%; in [7] it was -3.17%; in assay [8], 0%; in [9], -3.17%.
`FC(F)(F)C1CCc2nnc(CNCc3ccsc3)n2C1` (stereo not given): the Percent Effect is -4.02% in assay [1]; 16.2% in assay [2]; 1.38% in assay [3]; 30.8% in assay [4]; 5.18% in the assay on Trypanosoma cruzi; 5.95% in [5] (30 µM). Also, the Percent Effect in assay [5] (33.3 µM) was 10.2%; in assay [6], 10.4%; in the assay listed under Homo sapiens, -8.39%; in assay [7] it was 5.38%; in assay [8] it was 16.1%; in [9], -13.2%.
